The source holds several records for some structures; these can differ, active in one and inactive in another. Active and inactive are the calls of the source. The calls were made as follows: active = hit-call score of the fitted dose curve at least 0.9, where 1 is the maximum; inactive = score below 0.9.

The target of test [1] is Paired box protein Pax-6 (Homo sapiens) (UniProt P26367). The test can be described thus: ATG_Pax6_CIS: Attagene CIS-FACTORIAL HepG2 Assay for human Paired Box 6 (PAX6) (AID 2282956). The following applies: HepG2 CIS-FACTORIAL PAX6 reporter transcription, RNA readout; actives raise or lower the signal. The method, boiled down: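 Fluorescent RT-PCR products separated by capillary electrophoresis report PAX6-linked promoter mRNA in HepG2 cells 24 h post-dose. Curves fitted bidirectionally, DMSO as negative control.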

Test [2] in a line: ATG_PPRE_CIS: Attagene CIS-FACTORIAL HepG2 Assay for human Peroxisome Proliferator-activated Response Element (PPRE) (AID 2282958). The following applies: HepG2 PPRE cis-element reporter, Attagene transcription factor profiling; actives raise or lower the signal. The method, boiled down: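 PPRE activity in HepG2: transient cis-reporter transfection, 24 h compound incubation, reporter mRNA by RT-PCR and CE fluorescence; gain/loss fitted against DMSO.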

A short description of test [3]: ATG_RORE_CIS: Attagene CIS-FACTORIAL HepG2 Assay for human RAR-related Orphan Receptor Element (RORE) (AID 2282959). The following applies: HepG2 Attagene cis-factorial RORE reporter, mRNA; actives raise or lower the signal. The essentials:
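A 24-hour exposure of transfected HepG2 hepatoma cells precedes RNA isolation and reporter RT-PCR. Labeled products are digested with HpaI and resolved by capillary electrophoresis, with gain or loss of signal scored relative to DMSO.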

Test [4] in a line: ATG_Sox_CIS: Attagene CIS-FACTORIAL HepG2 Assay for human SRY-box transcription factor (SOX) (AID 2282960). The following applies: HepG2 Attagene cis-factorial SOX reporter, mRNA; actives raise or lower the signal. The essentials:
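HepG2, cis reporter units, 24 h exposure. Reporter mRNA: RT-PCR → FAM labelling → HpaI → CE fluorescence. Bidirectional fit vs DMSO.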

The target in test [5] is Transcription factor Sp1 (Homo sapiens) (UniProt P08047). Kind of test: ATG_Sp1_CIS: Attagene CIS-FACTORIAL HepG2 Assay for human Specificity Protein 1 (Sp1) (AID 2282961). The following applies: HepG2 Sp1 cis-reporter transcription, actives raise or lower the signal. The method, boiled down: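 Liver-derived HepG2 cells, cis-element reporter library, 24 h treatment; RNA isolated, cDNA amplified with reporter-specific primers, FAM-labeled fragments sized on capillary analyzer. DMSO baseline, bidirectional curve fit.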

The nature of test [6]: ATG_SREBP_CIS: Attagene CIS-FACTORIAL HepG2 Assay for human Sterol Regulatory Element Binding (SREBP) (AID 2282962). The following applies: HepG2 Attagene cis-factorial SREBP reporter, mRNA; actives raise or lower the signal. The method, boiled down:
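Endogenous factor activity is measured in HepG2 through multiplexed reporter units under cis-element control. Following a 24 h incubation, reporter transcripts are reverse-transcribed, PCR-amplified and sized by capillary electrophoresis; activity is fitted in both directions relative to DMSO.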

For test [7], the target named is Signal transducer and activator of transcription 3 (Homo sapiens) (UniProt P40763). Kind of test: ATG_STAT3_CIS: Attagene CIS-FACTORIAL HepG2 Assay for human Signal Transducer and Activator of Transcription 3 (STAT3) (AID 2282963). The following applies: HepG2, Attagene cis-factorial STAT3 reporter transcription; actives raise or lower the signal. The method, boiled down:
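HepG2, MRTU-transfected, 24 h dosing. RNA → RT → PCR → FAM label → HpaI → CE. Bidirectional fit vs DMSO.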

Test [8] in a line: ATG_TA_CIS: Attagene CIS-FACTORIAL HepG2 Assay for human TA Basal Promoter (AID 2282964). The following applies: HepG2 Attagene CIS-factorial TA basal promoter reporter; actives raise or lower the signal. The method, boiled down:
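Transient MRTU transfection of HepG2 preceded 24 h compound exposure. Reporter mRNA levels were then read by RT-PCR with capillary electrophoresis, and this background-control endpoint was fitted bidirectionally to DMSO.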

Test [9] in a line: ATG_TCF_b_cat_CIS: Attagene CIS-FACTORIAL HepG2 Assay for human T-Cell-Factor with beta-catenin (TCF/b-cat) (AID 2282965). The following applies: HepG2 TCF/beta-catenin cis-reporter transcription, actives raise or lower the signal. The method, boiled down: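 HepG2 cells transiently transfected with multiple cis-promoter-regulated reporter transcription units, so endogenous transcription factor activity is measured. Reporter mRNA read 24 hours after dosing by RT-PCR, fluorescent labelling and capillary electrophoresis; bidirectional fitting against DMSO.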

Transcription factor Sp1 (Homo sapiens), sequence (P08047 whole entry, looked up, the tested form may be a part): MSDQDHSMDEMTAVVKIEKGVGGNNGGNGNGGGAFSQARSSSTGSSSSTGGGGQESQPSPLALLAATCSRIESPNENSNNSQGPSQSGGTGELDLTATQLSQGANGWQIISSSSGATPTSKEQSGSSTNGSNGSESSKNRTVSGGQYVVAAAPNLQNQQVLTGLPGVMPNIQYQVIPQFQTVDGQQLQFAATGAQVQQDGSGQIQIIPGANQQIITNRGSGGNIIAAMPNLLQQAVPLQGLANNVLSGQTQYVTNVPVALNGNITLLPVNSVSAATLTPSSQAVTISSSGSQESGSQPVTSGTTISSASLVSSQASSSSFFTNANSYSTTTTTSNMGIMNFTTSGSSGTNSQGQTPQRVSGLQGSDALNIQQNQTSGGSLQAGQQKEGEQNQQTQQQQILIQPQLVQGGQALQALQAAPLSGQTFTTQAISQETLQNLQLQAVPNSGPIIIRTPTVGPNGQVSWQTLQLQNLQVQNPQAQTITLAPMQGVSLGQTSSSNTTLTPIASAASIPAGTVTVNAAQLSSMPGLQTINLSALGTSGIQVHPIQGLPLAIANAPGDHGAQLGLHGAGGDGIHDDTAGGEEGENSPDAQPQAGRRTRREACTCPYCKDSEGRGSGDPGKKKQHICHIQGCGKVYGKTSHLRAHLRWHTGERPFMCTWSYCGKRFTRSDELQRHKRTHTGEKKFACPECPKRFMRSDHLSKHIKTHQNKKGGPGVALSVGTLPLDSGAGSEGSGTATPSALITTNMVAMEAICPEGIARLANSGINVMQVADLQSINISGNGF
Paired box protein Pax-6 (Homo sapiens), sequence (P26367 whole entry, looked up): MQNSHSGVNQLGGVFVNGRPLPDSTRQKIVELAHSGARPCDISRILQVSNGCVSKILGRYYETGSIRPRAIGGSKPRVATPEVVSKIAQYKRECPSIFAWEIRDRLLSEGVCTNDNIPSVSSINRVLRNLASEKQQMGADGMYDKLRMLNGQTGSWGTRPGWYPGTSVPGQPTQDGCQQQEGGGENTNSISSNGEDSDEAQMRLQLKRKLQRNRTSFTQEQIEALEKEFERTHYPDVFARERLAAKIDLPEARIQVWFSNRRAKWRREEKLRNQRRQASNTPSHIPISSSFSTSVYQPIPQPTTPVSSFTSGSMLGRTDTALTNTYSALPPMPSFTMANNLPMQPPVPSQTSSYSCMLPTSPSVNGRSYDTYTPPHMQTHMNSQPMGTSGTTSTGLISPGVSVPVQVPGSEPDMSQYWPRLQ
Signal transducer and activator of transcription 3 (Homo sapiens), sequence (P40763 whole entry, looked up): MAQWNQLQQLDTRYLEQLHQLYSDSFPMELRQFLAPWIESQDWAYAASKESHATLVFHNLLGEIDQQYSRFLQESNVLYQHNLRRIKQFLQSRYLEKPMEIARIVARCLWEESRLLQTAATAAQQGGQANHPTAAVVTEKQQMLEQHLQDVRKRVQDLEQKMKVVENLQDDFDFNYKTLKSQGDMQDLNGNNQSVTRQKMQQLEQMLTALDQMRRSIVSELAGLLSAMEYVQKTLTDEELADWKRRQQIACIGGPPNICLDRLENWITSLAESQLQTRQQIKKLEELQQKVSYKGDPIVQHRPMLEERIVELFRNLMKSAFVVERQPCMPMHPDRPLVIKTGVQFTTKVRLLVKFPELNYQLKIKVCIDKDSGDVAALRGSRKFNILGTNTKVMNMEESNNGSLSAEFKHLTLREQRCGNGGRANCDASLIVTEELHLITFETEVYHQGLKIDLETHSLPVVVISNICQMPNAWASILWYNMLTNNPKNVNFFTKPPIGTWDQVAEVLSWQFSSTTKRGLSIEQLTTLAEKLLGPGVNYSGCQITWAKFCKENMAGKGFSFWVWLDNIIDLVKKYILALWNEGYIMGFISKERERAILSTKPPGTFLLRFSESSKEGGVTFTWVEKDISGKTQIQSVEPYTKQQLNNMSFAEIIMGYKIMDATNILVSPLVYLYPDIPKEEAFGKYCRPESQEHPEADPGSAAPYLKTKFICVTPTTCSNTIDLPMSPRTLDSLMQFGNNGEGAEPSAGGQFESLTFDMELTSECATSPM

Turning to `CCCc1ccccc1`, the compound was called inactive in [1], in test [2], in test [3], in [4], in [5] and in test [6]. In addition, the compound was classed as inactive in [7], in test [8] and in test [9].

`COS(C)(=O)=O`: the outcome in test [1], in [2], in [3], in test [4], in [5] and in test [7] was inactive. Also, the outcome in test [8] and in test [9] was inactive.

Consider `FC(F)=C(F)C(F)(F)C(F)(F)C(F)(F)C(F)(F)C(F)(F)C(F)(F)F`, for which the compound was classed as inactive in [1], in [2], in test [3], in test [4], in test [5] and in test [7]. In addition, the result in test [8] and in test [9] was inactive. For the same compound, the AC50 in test [9] was 234 µM (active).

On to `Cc1ncc([C@@H](CCCCCCc2ccc3c(n2)NCCC3)CC(=O)O)cn1`, for which the result in test [1], in [2], in test [3], in test [4], in test [5] and in [7] was inactive. Moreover, the outcome in test [8] and in test [9] was inactive.

In the case of `CC(C)CC(C)O` (centres undefined), the call in test [1], in test [2], in [3], in test [4], in test [5] and in test [7] was inactive. In addition, the compound was classed as inactive in test [8] and in test [9].

`CNC(C)=O`: the outcome in test [1], in [2], in test [3], in test [4], in [5] and in test [7] was inactive. The compound was classed as inactive in [8] and in [9].

For `C[C@@H](Oc1ccc(CNC(=O)c2cccnc2Oc2ccc3c(c2)OCO3)c(F)c1)C(=O)O`, the compound was called inactive in [1], in test [2], in [3], in [4], in test [5] and in test [6]. Moreover, the outcome in test [7], in [8] and in test [9] was inactive.

As to `O=C(O)c1cccc(C(=O)O)c1`, the result in test [1], in [2], in [3], in test [4], in [5] and in test [7] was inactive. Further, the compound was classed as inactive in [8] and in test [9].

`CCOC(N)=O`: the compound was called inactive in test [1], in test [3], in test [4], in [5], in test [7] and in test [8]. In addition, the result in [9] was inactive.

For `Nc1ccn([C@@H]2O[C@H](CO)[C@@H](O)[C@@H]2O)c(=O)n1`, the compound was called inactive in test [1], in test [2], in test [3], in test [4], in [5] and in test [7]. In addition, the result in [8] and in test [9] was inactive.

For `CCN(CC)C(=S)SSC(=S)N(CC)CC`, the AC50 is 137 µM (active) in test [1], 100 µM (active) in test [4], 150 µM (active) in test [5] and 118 µM (active) in test [9]. In addition, the compound was called inactive in test [2], in [3], in [7] and in test [8].

For `CCCCCCCC1CCC(=O)O1` (centres undefined), the call in test [1], in [2], in [3], in [4], in [5] and in test [6] was inactive. The outcome in test [7], in test [8] and in test [9] was inactive.

On to `NC(N)=O`, for which the compound was classed as inactive in test [1], in test [2], in [3], in test [4], in test [5] and in [7]. Besides, the compound was classed as inactive in test [8] and in [9].

In the case of `OCc1ccccc1`, the call in test [1], in [3], in test [4], in test [5], in test [6] and in test [7] was inactive. Besides, the compound was called inactive in test [8] and in test [9].

With `CC1(C)C(=O)N(Cl)C(=O)N1Cl`, the compound was classed as inactive in test [1], in [3], in [4], in [5], in test [6] and in test [7]. Further, the compound was called inactive in [8] and in [9].

Consider `c1ccc2cc3ccccc3cc2c1`, for which the compound was called inactive in [1], in test [2], in test [3], in test [4], in test [5] and in [7]. The compound was called inactive in test [8] and in test [9].

As to `OC[C@H]1O[C@@H]2O[C@H]3[C@H](O)[C@@H](O)[C@@H](O[C@H]4[C@H](O)[C@@H](O)[C@@H](O[C@H]5[C@H](O)[C@@H](O)[C@@H](O[C@H]6[C@H](O)[C@@H](O)[C@@H](O[C@H]7[C@H](O)[C@@H](O)[C@@H](O[C@H]1[C@H](O)[C@H]2O)O[C@@H]7CO)O[C@@H]6CO)O[C@@H]5CO)O[C@@H]4CO)O[C@@H]3CO`, the compound was classed as inactive in test [1], in test [3], in test [4], in test [5], in [6] and in test [7]. Further, the outcome in test [8] and in test [9] was inactive.

As for `O=S(=O)(O)c1ccc(N=Nc2c(O)ccc3cc(S(=O)(=O)O)ccc23)cc1`, the compound was called inactive in [1], in [3], in [4], in test [5], in test [6] and in [7]. In addition, the compound was classed as inactive in test [8] and in [9].

On to `O=C(O)CO`, for which the compound was classed as inactive in test [1], in [2], in test [3], in test [4], in test [5] and in test [7]. Also, the call in test [8] and in test [9] was inactive.

Take `CC(=O)c1ccccc1`: the outcome in [1], in [2], in test [4], in test [5], in [6] and in test [7] was inactive. Also, the result in [8] and in test [9] was inactive.

For `NC(=O)N(O)[C@@H]1COc2cc(OCc3ccccc3)ccc21`, the call in test [1], in test [2], in test [3], in test [4], in test [5] and in [6] was inactive. Also, the call in test [7], in [8] and in [9] was inactive.

As to `CC(C)C(=O)Nc1ccc([N+](=O)[O-])c(C(F)(F)F)c1`, the result in [1], in test [3], in [4], in test [5], in test [7] and in test [8] was inactive. The result in test [9] was inactive.

As a reminder, the AC50 is the concentration giving half of the maximal activity seen.

For the origin of these results see PubChem BioAssay (EPA / NIEHS).
